# In PubChem BioAssay (Tox21):
# Calls of active or inactive are those of the source. The call rests on the fitted dose curve; in most records, active means well fitted curve in the direction sought with a large enough effect in the repeat runs; inconclusive means weak or mixed curves; inactive means flat fitted curve, though single readings scatter.
# Test: qHTS assay to test for compound auto fluorescence at 460 nm (blue) in HepG2 cells (AID 720687)
# Details: autofluorescence 405/460 nm, 1 h; series mostly up to 91.3 µM; fluorescence, % of fluorescent control: at the top concentration
# Source text: U.S. Tox21 Program National Center for Advancing Translational Sciences [NCATS] NIH Chemical Genomics Center [NCGC] U.S. Environmental Protection Agency [EPA] National Institutes of Environmental Health Sciences [NIEHS] National Toxicology Program [NTP] U.S. Food and Drug Administration [FDA] Tox21 Assay Overview: Compound auto fluorescence often interferes with screening of the compound library against various biological targets and signaling pathways. Some of these compounds may have fluorophoric properties. Such properties may interfere with the assay outputs resulting in false positives and/or negatives. To decrease such complications and ensure the compound activities are relevant in terms of biological response, the Tox21 10K compound library was screened for auto fluorescence. From the fluorophores used as reporter signals in our screening assays, the auto fluorescence equivalencies of compounds against three fluorophores have been evaluated: Triamterene, Fluorescein and Rose Bengal sodium for blue, green and red fluorescence, respectively. The fluorescence intensities were measured using Excitation/Emission wavelengths at 405/460nm, 485/535nm and 540/590nm for blue, green and red labels, respectively. This assay includes the blue fluorescence data.
# Tox21 Assay Protocol Summary: 2,000 HepG2 cells in 5 uL of culture medium (MEM containing 10% FBS) per well were dispensed into black wall/clear bottom 1536-well plates using a Multidrop Combi Dispenser (ThermoFisher Scientific, Waltham, MA). The assay plates were incubated overnight at 37 C to allow cell attachment to the well bottom, followed by the transfer of 23 nL compound or DMSO vehicle by a pintool work station (Kalypsys , San Diego, CA). After the assay plates were incubated for 1 hr at 37 C and 5% CO2, fluorescence intensities in the assay plates were measured by an Envision (PerkinElmer, Shelton, CT) plate reader using three labels for measuring blue, green and red fluorescence at […] 460, 535 and 590 nm respectively.
# On the % scale 0 is the no-effect control and ±100 the full control effect.
Structure (SMILES),"fluorescence, % of fluorescent control",outcome
CCC(=O)c1ccc2c(c1)N(CCCN(C)C)c1ccccc1S2,0.164% [at 46 µM] (inactive),–
CCCN(CCC)C(=O)C(CCC(=O)O)NC(=O)c1ccccc1 (stereo not given),-0.133% [at 46 µM] (inactive),–
CCN(CC)CCOc1ccc(Cc2ccccc2)cc1,-0.0194% [at 46 µM] (inactive),–
CC(C)C(=O)OCC(C)(C)C(O)C(C)C (stereo not given),-0.0035% (inactive),–
CC(C)C1=CC2=CC[C@@H]3[C@](C)(CCC[C@@]3(C)C(=O)O)[C@H]2CC1,–,inactive
CC(C)OC(C)C,-0.0398% [at 95.7 µM] (inactive),–
COc1ccc2nc(NC(=O)Nc3ccccc3)sc2c1,-0.174% [at 46 µM] (inactive),–
C=O,–,inactive
O=C(O)CN(CCN(CC(=O)O)CC(=O)O)CCN(CC(=O)O)CC(=O)O,-0.0381% [at 46 µM] (inactive),–
CC(C)O,–,inactive
C1CCOC1,0.0572% [at 95.7 µM] (inactive),–
CC(C)(CO)[C@@H](O)C(=O)NCCC(=O)O,–,inactive
ClC(Cl)Cl,–,inactive
CC(C)c1ccccc1,0.0084% [at 95.7 µM] (inactive),–
O=C1CCCCCCCCCCC(=O)OCCO1,-0.0943% (inactive),–
COC(C)CCO (stereo not given),-0.0807% (inactive),–
CC(C)C(=O)OC/C=C/c1ccccc1,-0.144% (inactive),–
CO[C@@]1(NC(=O)CSCC#N)C(=O)N2C(C(=O)O)=C(CSc3nnnn3C)CS[C@@H]21,0.382% [at 46 µM] (inactive),–
O=C(C(Cl)Cl)N1CCOC12CCCCC2,0.0848% (inactive),–
Cn1cnc2c(F)c(Nc3ccc(Br)cc3Cl)c(C(=O)NOCCO)cc21,0.0464% [at 46 µM] (inactive),–

Structure (SMILES),"fluorescence, % of fluorescent control",outcome
C=Cc1ccccc1,–,inactive
Cc1nc(-c2ccccn2)ncc1C(=O)Nn1cc(C)c2cc(F)ccc21,-0.0428% (inactive),–
CN1CCC[C@@H]1Cc1c[nH]c2ccc(CCS(=O)(=O)c3ccccc3)cc12,0.0851% [at 46 µM] (inactive),–
CCCCc1ccc2nc(NC(=O)OC)[nH]c2c1,-0.0106% [at 18.6 µM] (inactive),–
CC(=O)Nc1ccc(C)c(Cl)c1,0.128% (inactive),–
N#Cc1ccc(C(c2ccc(C#N)cc2)n2cncn2)cc1,–,inactive
CCOc1ccc(NC(N)=O)cc1,0% (inactive),–
NS(=O)(=O)c1cc(-c2nn[nH]n2)c(NCc2cccs2)cc1Cl,0.0078% [at 46 µM] (inactive),–
COC(=O)C(C)O (stereo not given),-0.019% [at 95.7 µM] (inactive),–
CN(C)CC[C@@H](c1ccc(Cl)cc1)c1ccccn1,0.368% [at 46 µM] (inactive),–
CCN(CC)CCNC(=O)COc1ccc(Cl)cc1,0.0194% [at 46 µM] (inactive),–
OCCN1CCN(CCO)CC1,-0.01% [at 95.7 µM] (inactive),–
CCCCCCCCc1ccc(S(=O)(=O)O)cc1,-0.061% (inactive),–
CCCCCCCCOC(=O)CCCCCCCCC(=O)OCCCCCCCC,0.0095% (inactive),–
CCCCNc1cc(C(=O)O)cc(S(N)(=O)=O)c1Oc1ccccc1,-0.0058% [at 18.6 µM] (inactive),–
O=C1CCC(C2CCCCC2)CC1,-0.0228% (inactive),–
CCOc1ccc(OCC)c(Cl)c1,-0.0461% (inactive),–
CCCCCCOc1ccc(N)cc1,0.148% (inactive),–
CN1CCN(c2c(F)cc3c(=O)c(C(=O)O)cn(CCF)c3c2F)CC1,-0.136% [at 46 µM] (inactive),–
OCCN(CCO)CCN(CCO)CCO,0.117% (inactive),–
